Laboratory results as given in the supplement of paper PMC6555819.

Columns and labels:
Assay in all cases: PBM binding z-score (relative to random genomic background probes); higher = stronger binding; sequences stand for … in GC…GCGATTGACAGCGTAGAATGAAGG
[1] = test system: FXR:RXRa (NR concentration 270 nM, RXRa partner concentration 90 nM)
Method in brief: (§1)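 On custom Agilent 4×180K arrays, double-stranded probes with 34-nt variable regions carried direct-repeat seeds, single-nucleotide variants, half-site ablations or random human genomic background. Ligand-free nuclear receptor dimers were applied for 1 h, and binding was read with antibodies against each partner (one per run). Binding z-scores come from regression-normalized fluorescence, with the random background probes as reference.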

[2] = test system: LXRa:RXRa (NR concentration 270 nM, RXRa partner concentration 90 nM)
Method in brief: as §1

[3] = test system: LXRa homodimer (NR concentration 270 nM)
Method in brief: as §1

[4] = test system: LXRb:RXRa (NR concentration 270 nM, RXRa partner concentration 90 nM)
Method in brief: as §1

[5] = test system: LXRb homodimer (NR concentration 270 nM)
Method in brief: as §1

[6] = test system: PPARa:RXRa (NR concentration 270 nM, RXRa partner concentration 90 nM)
Method in brief: as §1

[7] = test system: PPARg:RXRa (NR concentration 180 nM, RXRa partner concentration 90 nM)
Method in brief: as §1

[8] = test system: PPARg:RXRa 270nM:90nM, anti-RXR (NR concentration 270 nM, RXRa partner concentration 90 nM)
Method in brief: as §1

[9] = test system: PPARg:RXRa 30nM:10nM, anti-RXR (NR concentration 30 nM, RXRa partner concentration 10 nM)
Method in brief: as §1

[10] = test system: PPARg:RXRa 90nM:30nM, anti-RXR (NR concentration 90 nM, RXRa partner concentration 30 nM)
Method in brief: as §1

[11] = test system: PPARg:RXRa DBDmut IVT, anti-RXR (DBD mutation: RXRa K156A/R161A, NR concentration 270 nM, RXRa partner concentration 90 nM)
Method in brief: as §1

[12] = test system: PPARg:RXRa IVT, anti-PPARg (NR concentration 270 nM, RXRa partner concentration 90 nM)
Method in brief: as §1

[13] = test system: PPARg DBDmut:RXRa IVT, anti-PPARg (DBD mutation: PPARg1 K132A/R137A, NR concentration 270 nM, RXRa partner concentration 90 nM)
Method in brief: as §1

[14] = test system: PPARg DBDmut IVT, anti-PPARg (DBD mutation: PPARg1 K132A/R137A, NR concentration 270 nM)
Method in brief: as §1

[15] = test system: PPARg homodimer (NR concentration 180 nM)
Method in brief: as §1

[16] = test system: PXR:RXRa (NR concentration 270 nM, RXRa partner concentration 90 nM)
Method in brief: as §1

[17] = test system: PXR homodimer (NR concentration 270 nM)
Method in brief: as §1

[18] = test system: RARa:RXR (NR concentration 270 nM, RXRa partner concentration 90 nM)
Method in brief: as §1

[19] = test system: RARa homodimer (NR concentration 270 nM)
Method in brief: as §1

[20] = test system: RARb:RXRa (NR concentration 270 nM, RXRa partner concentration 90 nM)
Method in brief: as §1

CCAGACAGGTGAAAGATAACTCAGTCTGGTACGC was tested, and the PBM binding z-score [1] was -0.034, the PBM binding z-score [2] was 0.0578 and the PBM binding z-score [3] was -0.199. It also gave a PBM binding z-score [4] of -0.0465, a PBM binding z-score [5] of -0.465 and a PBM binding z-score [6] of 0.902. The PBM binding z-score [7] was 1.27, the PBM binding z-score [8] was 1.47 and the PBM binding z-score [9] was 0.306. The PBM binding z-score [10] was 1, the PBM binding z-score [11] was 1.22 and the PBM binding z-score [12] was 0.571. It also gave a PBM binding z-score [13] of -0.176, a PBM binding z-score [14] of -0.498 and a PBM binding z-score [15] of 0.844. For the same sequence, the PBM binding z-score [16] was -0.0544, the PBM binding z-score [17] was 0.127 and the PBM binding z-score [18] was 0.381. For the same sequence, the PBM binding z-score [19] was 0.87 and the PBM binding z-score [20] was 0.534.

For CCGACTGGGGCAAGGTGACCATAACGCACAGCCA, the PBM binding z-score [1] was -0.279, the PBM binding z-score [2] was -0.424 and the PBM binding z-score [3] was -0.369. It also gave a PBM binding z-score [4] of -0.293, a PBM binding z-score [5] of -1.35 and a PBM binding z-score [6] of 0.808. For the same sequence, the PBM binding z-score [7] was 1.99, the PBM binding z-score [8] was 1.81 and the PBM binding z-score [9] was -0.0516. The PBM binding z-score [10] was 0.949, the PBM binding z-score [11] was 2.69 and the PBM binding z-score [12] was 3.79. It also gave a PBM binding z-score [13] of -0.323, a PBM binding z-score [14] of -0.812 and a PBM binding z-score [15] of 0.0642. It also gave a PBM binding z-score [16] of -0.346, a PBM binding z-score [17] of -0.578 and a PBM binding z-score [18] of -0.0197. The PBM binding z-score [19] was -0.0269 and the PBM binding z-score [20] was 1.14.

ATATGTAGGTTATCGGGTCATGCAGTTTGCGCAT showed a PBM binding z-score [1] of 2.87, a PBM binding z-score [2] of 3.08 and a PBM binding z-score [3] of 1.26. The PBM binding z-score [4] was 2.54, the PBM binding z-score [5] was 0.785 and the PBM binding z-score [6] was 4.99. It also gave a PBM binding z-score [7] of 7.53, a PBM binding z-score [8] of 6.31 and a PBM binding z-score [9] of 4.45. For the same sequence, the PBM binding z-score [10] was 6.01, the PBM binding z-score [11] was 7.6 and the PBM binding z-score [12] was 7.68. It also gave a PBM binding z-score [13] of 2.17, a PBM binding z-score [14] of 1.66 and a PBM binding z-score [15] of 2.79. It also gave a PBM binding z-score [16] of 3.47, a PBM binding z-score [17] of 2.99 and a PBM binding z-score [18] of 4.11. For the same sequence, the PBM binding z-score [19] was 1.09 and the PBM binding z-score [20] was 2.55.

GCTAGCAGGCCATTTGGGTGACTCAATGACGGGC showed a PBM binding z-score [1] of -0.535, a PBM binding z-score [2] of -0.729 and a PBM binding z-score [3] of -0.901. The PBM binding z-score [4] was -1.05, the PBM binding z-score [5] was -1.19 and the PBM binding z-score [6] was 0.031. For the same sequence, the PBM binding z-score [7] was 0.218, the PBM binding z-score [8] was -0.431 and the PBM binding z-score [9] was -0.682. The PBM binding z-score [10] was -0.48, the PBM binding z-score [11] was 1.46 and the PBM binding z-score [12] was 0.949. For the same sequence, the PBM binding z-score [13] was -0.802, the PBM binding z-score [14] was -0.751 and the PBM binding z-score [15] was -0.989. For the same sequence, the PBM binding z-score [16] was -0.366, the PBM binding z-score [17] was -0.793 and the PBM binding z-score [18] was -0.229. It also gave a PBM binding z-score [19] of -1.01 and a PBM binding z-score [20] of 0.0482.

For TCGAGTAGTTTAGGGGCATTCAGAATGGCGTCGA, the PBM binding z-score [1] was -0.0607, the PBM binding z-score [2] was 0.048 and the PBM binding z-score [3] was -0.581. The PBM binding z-score [4] was 0.829, the PBM binding z-score [5] was -0.452 and the PBM binding z-score [6] was 0.549. The PBM binding z-score [7] was -0.393, the PBM binding z-score [8] was 0.237 and the PBM binding z-score [9] was 0.631. It also gave a PBM binding z-score [10] of 0.559, a PBM binding z-score [11] of 0.75 and a PBM binding z-score [12] of -0.281. The PBM binding z-score [13] was -0.799, the PBM binding z-score [14] was -1.01 and the PBM binding z-score [15] was -0.288. It also gave a PBM binding z-score [16] of 0.444, a PBM binding z-score [17] of -0.187 and a PBM binding z-score [18] of 0.532. The PBM binding z-score [19] was -0.906 and the PBM binding z-score [20] was 0.653.

Work on GGAAGGAGGGCATTCGAGTTGATAGCATGGCGAT yielded a PBM binding z-score [1] of 1.31, a PBM binding z-score [2] of 1.78 and a PBM binding z-score [3] of 0.199. The PBM binding z-score [4] was 0.866, the PBM binding z-score [5] was 0.337 and the PBM binding z-score [6] was 1.46. For the same sequence, the PBM binding z-score [7] was 0.926, the PBM binding z-score [8] was 1.07 and the PBM binding z-score [9] was -0.0182. For the same sequence, the PBM binding z-score [10] was 0.639, the PBM binding z-score [11] was 3.26 and the PBM binding z-score [12] was 2.42. It also gave a PBM binding z-score [13] of -0.146, a PBM binding z-score [14] of 0.314 and a PBM binding z-score [15] of 0.39. It also gave a PBM binding z-score [16] of 3.38, a PBM binding z-score [17] of 1.3 and a PBM binding z-score [18] of 0.52. For the same sequence, the PBM binding z-score [19] was -0.113 and the PBM binding z-score [20] was 1.56.
